Reference: PubChem BioAssay (Tox21)
Where “and” joins values, the source holds several entries; their conditions need not be identical. Identical values can stand only once. Inconclusive results are not listed. Entries that show only a call come without a potency. Calls of active or inactive are those of the source. The call rests on the fitted dose curve; in most records, active means well fitted cell-killing curve with a large enough effect in the repeat runs; inconclusive means weak or mixed curves, or effect the other way; inactive means no such curve, though single readings can be large or run the other way.

test: qHTS assay for small molecule activators of the heat shock response signaling pathway - cell viability counter screen (AID 743209); conditions: HSE-bla HeLa viability, CellTiter-Glo luminescence, 5 h; series mostly up to 62.6 µM; further: nearly all actives have a fitted effect of over 50% in size
Description: U.S. Tox21 Program National Center for Advancing Translational Sciences [NCATS] NIH Chemical Genomics Center [NCGC] U.S. Environmental Protection Agency [EPA] National Institutes of Environmental Health Sciences [NIEHS] National Toxicology Program [NTP] U.S. Food and Drug Administration [FDA] Tox21 Assay Overview: Various chemicals, environmental and physiological stress conditions may lead to the activation of heat shock response/ unfolded protein response (HSR/UPR). There are three heat shock transcription factors (HSFs) (HSF-1, -2, and -4) mediating transcriptional regulation of the human HSR. To identify the compounds that activate HSR signaling, HSE-bla HeLa cell line (Invitrogen, Carlsbad, CA, USA) containing a beta-lactamase reporter gene under the control of the heat shock response elements was used to screen Tox21 10K compound library. The cytotoxicity of the Tox21 compound library against the HSE-bla HeLa cell line was tested in parallel by measuring the cell viability using CellTiter-Glo assay (Promega, Madison, WI) in the same wells.
Tox21 Assay Protocol Summary: The CellSensor HSE-bla HeLa cells (Invitrogen, Carlsbad, CA, USA) were dispensed at 1500 cells/6uL/well into 1536-well black wall/clear bottom plates using a Multidrop combi (Thermo Fisher Scientific, Waltham, MA) dispenser. After the assay plates were incubated at 37 C and 5% CO2 overnight, 23 nL of compounds dissolved in DMSO, positive controls or DMSO only was transferred to the assay plate by a Pintool station (Kalypsys, San Diego, CA). The plates were incubated at 37 C for 5 h. After 1 uL of LiveBLAzerTM B/G FRET substrate was added using a Flying Reagent Dispenser (FRD, Beckman Coulter, Indianapolis, IN, USA), the plates were incubated at room temperature for 2.5 h, and fluorescence intensity was measured by an Envision plate reader (PerkinElmer, Shelton, CT). For cell viability readout that measures cytotoxicity, 3 ul/well of CellTiter-Glo reagent was added into the assay plates using a FRD. After 30 min incubation at room temperature, the luminescence intensity in the plates was measured using a ViewLux (PerkinElmer) plate reader.
Potency means the concentration at half of the fitted maximal effect.

SMILES | Potency
N#CSCc1ccccc1 | inactive
COc1c2c(cc3c1OCO3)CCN(C)C2 | inactive
O=C(NC(=O)c1ccccc1Cl)Nc1ccc(OC(F)(F)F)cc1 | inactive
CNC(C)(C)Cc1ccccc1 | inactive
Nc1ccccc1-c1ccccc1 | inactive
O=c1[nH]c(Cl)c(Cl)cc1Cl | inactive
CCCN | inactive
N#Cc1c[nH]cc1-c1cccc2c1OC(F)(F)O2 | inactive
CC(=O)C(Cl)C(=O)N(C)C (stereo not given) | inactive
[C-]1=CC=CC1.[Cl][Zr+2][Cl].c1cc[cH-]c1 | inactive
C=CC(=C)C | inactive
CC(C)=CCN1CC[C@@]2(C)c3cc(O)ccc3C[C@@H]1[C@@H]2C | inactive
COP(=S)(OC)Oc1nc(Cl)c(Cl)cc1Cl | inactive
CCNS(=O)(=O)C(F)(F)C(F)(F)C(F)(F)C(F)(F)C(F)(F)C(F)(F)C(F)(F)C(F)(F)F | inactive
CCCCCON=O | inactive
OCC(Br)CBr (stereo not given) | inactive
CCN(CC)C(=S)S | 6.98 µM (active) and 2.75 µM (active)
C1=CCC=C1 | inactive
CSSC | inactive
CC1CCCC1 | 12.1 µM (active)

SMILES | Potency
C=CCBr | inactive
CSC(=O)c1c(C(F)F)nc(C(F)(F)F)c(C(=O)SC)c1CC(C)C | inactive
COc1cnc(OC)n2nc(NS(=O)(=O)c3c(OCC(F)F)cccc3C(F)(F)F)nc12 | inactive
CC(=O)[O][Sn]([c]1ccccc1)([c]1ccccc1)[c]1ccccc1 | 15.5 µM (active)
NC(=O)C(Cl)Cl | inactive
Cc1ccn2nc(S(=O)(=O)Nc3c(F)cccc3F)nc2n1 | inactive
CCc1cccc(C)c1N(C(=O)CCl)[C@@H](C)COC | inactive
CCC(C)Nc1c([N+](=O)[O-])cc(C(C)(C)C)cc1[N+](=O)[O-] (stereo not given) | inactive
COC(=O)C(C)N(C(=O)c1ccco1)c1c(C)cccc1C (stereo not given) | inactive
CC1CN1 (stereo not given) | inactive
COc1nc(C)nc(NC(=O)NS(=O)(=O)c2ccccc2Cl)n1 | inactive
O=C(O)CCCCCCNC1c2ccccc2CCc2ccccc21 | inactive
CN(C)c1ccc(N)cc1 | inactive
CCC(OC(C)=O)C(CC(C)NC)(c1ccccc1)c1ccccc1 (stereo not given) | inactive
Cc1ccc([N+](=O)[O-])[c]2c1[O][Hg]2 | 5.31 µM (active)
COc1ccc(Cc2nccc3cc(OC)c(OC)cc23)cc1OC | inactive
CC(C)C(Nc1ccc(C(F)(F)F)cc1Cl)C(=O)OC(C#N)c1cccc(Oc2ccccc2)c1 (stereo not given) | inactive
Cc1nn(-c2cc(NS(C)(=O)=O)c(Cl)cc2Cl)c(=O)n1C(F)F | inactive
O=C1C(Cl)=C(Cl)C(=O)C(Cl)=C1Cl | inactive
CCCCC(CC)COC(=O)OOC(C)(C)C (stereo not given) | 49 µM (active)
